Data from PubChem BioAssay (Tox21).
Records with an inconclusive call do not appear. Calls of active or inactive are those of the source. Unless noted, calls come from the whole dose curve.

Tests used:
[1] = Nuclear factor erythroid 2-related factor 2/antioxidant responsive element (Nrf2/ARE) small molecule agonists: qHTS cell viability counter screen in human keratinocytes (AID 1919968; active = well fitted curve in the direction sought with a large enough effect in the repeat runs; an effect the other way counts as inactive or inconclusive; note: nearly all actives have a fitted effect of over 55% in size)
Procedure, shortened: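 Seed 1,500 KeratinoSens cells per well, then incubate 5 h at 37 C/5% CO2. Add compounds in DMSO and incubate 23 h. Add CellTiter-Fluor, wait 1 h and read fluorescence.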

[2] = Nuclear factor erythroid 2-related factor 2/antioxidant responsive element (Nrf2/ARE) small molecule agonists: luciferase reporter gene qHTS assay in human keratinocytes (AID 1919969); note: nearly all actives have a fitted effect of over 35% in size
[3] = target: Gonadotropin-releasing hormone receptor (Homo sapiens) (UniProt P30968); assay: Human gonadotropin-releasing hormone receptor (GnRHR) small molecule agonists, calcium flux assay in GnRHR-HEK293 cells (AID 1920063); note: nearly all actives have a fitted effect of over 35% in size
Procedure, shortened: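 Cells: HEK293 stably expressing human GnRHR. Steps: overnight (18 h) culture, 1 h calcium dye loading at 37 C, compound addition, kinetic fluorescence read at 480/540 nm. Each compound tested at 15 concentrations in triplicate.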

[4] = target: KiSS-1 receptor (Homo sapiens) (UniProt Q969F8); assay: Human kisspeptin (KISS1R) small molecule agonists, calcium flux assay in KISS1R-HEK293 cells (AID 1920064; active = well fitted curve in the direction sought with a large enough effect in the repeat runs; an effect the other way counts as inactive or inconclusive)
Procedure, shortened: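 Cells plated and incubated 18 h; dye added, 1 h at 37 C; compounds in DMSO pinned in; signal read at 480/540 nm every second for 3 min. Each compound tested at 15 concentrations in triplicate.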

[5] = G protein-coupled receptor (GPCR) small molecule agonists, calcium flux assay: HEK293 wild type cell line counter screen (AID 1920065)
Procedure, shortened: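 Counter-screen of the Tox21 10K library for non-specific calcium release: dye-loaded cells received compounds in DMSO and were monitored by kinetic fluorescence (480/540 nm, 3 min). Fifteen concentrations, run in triplicate.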

[6] = p53 small molecule agonists, cell-based qHTS assay with human liver microsomes (AID 1963577);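 note: p53 response element beta-lactamase reporter cells with liver microsomes plus NADPH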
Procedure, shortened: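 HLM-supplemented p53RE-bla reporter assay: 16 h compound exposure at 37 C, microsomes and NADPH each 0.5 mg/mL final, read by fluorescence intensity.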

[7] = p53 small molecule agonists, cell-based qHTS assay with rat liver microsomes (AID 1963578)
Procedure, shortened: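 Quantitative HTS of the Tox21 10K library: p53RE-bla cells, rat liver microsomes plus NADPH at 0.5 mg/mL final each, 16 h at 37 C, beta-lactamase fluorescence detection.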

[8] = p53 small molecule agonists, cell-based qHTS assay with human liver microsomes: qHTS cell viability counter screen (AID 1963579); note: nearly all actives have a fitted effect of over 45% in size
Procedure, shortened: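 Viability of p53RE-bla cells is measured as CellTiter-Glo luminescence following a 16 h, 37 C incubation with compound, liver microsomes from human donors and NADPH.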

[9] = p53 small molecule agonists, cell-based qHTS assay with rat liver microsomes: qHTS cell viability counter screen (AID 1963580); note: nearly all actives have a fitted effect of over 45% in size
Procedure, shortened: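 In HCT-116 cells carrying a p53 response element-bla reporter, compounds were metabolically activated in situ by rat liver microsomes with NADPH over 16 h. Cell ATP content then served as the cytotoxicity measure.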

[10] = p53 small molecule agonists, cell-based qHTS assay: qHTS cell viability counter screen (AID 1963581); note: nearly all actives have a fitted effect of over 45% in size
Procedure, shortened: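 Cells: HCT-116 with p53 response element-driven beta-lactamase. Treatment: 16 h, 37 C, compounds in DMSO. Read: CellTiter-Glo luminescence after 30 min RT.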

[11] = p53 small molecule agonists, cell-based qHTS assay (AID 1963582; active = well fitted activation curve with a large enough effect in the signal ratio in the repeat runs, not every such curve was filed as active; the % refers to the signal ratio)
Procedure, shortened: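 Quantitative HTS in p53RE-bla cells: after a 5 h settling period, compounds delivered in DMSO were left on cells for 16 h at 37 C, and reporter induction was measured as fluorescence following 2 h substrate loading.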

[12] = target: 5-hydroxytryptamine receptor 2A (Homo sapiens) (UniProt P28223); assay: 5-hydroxytryptamine receptor 2A (HTR2A) small molecule agonists, cell-based qHTS assay (AID 1963587); note: nearly all actives have a fitted effect of over 30% in size
Procedure, shortened: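 HTR2A-CHO cells, plated 18 h at 37 C/5% CO2, dye-loaded 1 h at 37 C; compounds in DMSO added by pin tool (agonist mode). Intracellular calcium flux read as kinetic fluorescence on FDSS over 2 min at 1 s intervals.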

[13] = target: Muscarinic acetylcholine receptor M1 (Homo sapiens) (UniProt P11229); assay: Cholinergic receptor muscarinic 1 (CHRM1) small molecule antagonists, cell-based qHTS assay (AID 1963588); note: nearly all actives have a fitted effect of over 40% in size
Procedure, shortened: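 CHRM1-CHO calcium-flux assay, antagonist mode. Cells were seeded 18 h, dye-loaded 1 h at 37 C and given compound for 5 min at RT, then acetylcholine was added at 50nM. FDSS fluorescence was read 3 min; 15 concentrations, three runs.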

[14] = target: Muscarinic acetylcholine receptor M1 (Homo sapiens) (UniProt P11229); assay: Cholinergic receptor muscarinic 1 (CHRM1) small molecule agonists, cell-based qHTS assay (AID 1963589); note: nearly all actives have a fitted effect of over 35% in size
Procedure, shortened: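 Agonist-mode qHTS in CHO cells stably carrying human muscarinic M1. Intracellular calcium is tracked by fluorescence every second after compound transfer; each compound runs at 15 concentrations in three independent runs.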

[15] = cAMP Responsive Elements (CRE) small molecule agonists, cell-based qHTS assay (AID 1963590)
Procedure, shortened: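 Agonist mode qHTS in CRE-bla HEK 293T cells: compounds dosed from DMSO for 3 h at 37 C/5% CO2, followed by LiveBLAzer B/G FRET substrate for 2 h at room temperature.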

[16] = cAMP Responsive Elements (CRE) small molecule antagonists, cell-based qHTS assay (AID 1963591; active = well fitted inhibition curve with a large enough effect in the signal ratio in the repeat runs, not every such curve was filed as active; the % refers to the signal ratio)
Procedure, shortened: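 Antagonist mode: test compounds are co-incubated with the adenylyl cyclase activator NKH477 (0.25 uM final) on CRE-bla HEK293T cells for 3 h at 37 °C, followed by LiveBLAzer substrate loading.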

[17] = target: D(2) dopamine receptor (Homo sapiens) (UniProt P14416); assay: Dopamine D2 receptor (DRD2) small molecule agonists, cell-based qHTS assay (AID 1963594); note: nearly all actives have a fitted effect of over 35% in size
Procedure, shortened: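 HEK293 cells stably expressing DRD2 were cultured 24 h at 37 C, then given Ro20-1724 (0.1 mM final) and compounds for 10 min at room temperature. NKH477 (200nM) was then added for 30 min. cAMP was read by HTRF.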

[18] = target: D(2) dopamine receptor (Homo sapiens) (UniProt P14416); assay: Dopamine D2 receptor (DRD2) small molecule antagonists, cell-based qHTS assay (AID 1963595; active = well fitted inhibition curve with a large enough effect in the signal ratio in the repeat runs, with a control signal flat; the % refers to the signal ratio)
Procedure, shortened: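 HTRF cAMP read-out at 665 and 620 nm emission (340 nm excitation). Antagonist mode: compounds were tested against 12 nM quinpirole in DRD2-HEK293 cells, with 200 nM NKH477 raising cAMP and 0.1 mM Ro20-1724 blocking its breakdown.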

[19] = target: Beta-2 adrenergic receptor (Homo sapiens) (UniProt P07550); assay: Adrenergic beta2 receptor (ADRB2) small molecule antagonists, cell-based qHTS assay (AID 1963592); note: series mostly up to about 92 µM; nearly all actives have a fitted effect of over 50% in size
Procedure, shortened: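 Cells (CHO, stable ADRB2 overexpression) incubated 18-20hr at 37C; compounds added from DMSO; agonist mix (1nM isoproterenol, 100uM IBMX, 25uM Ro-20-1724) added; 0.5hr RT; d2-cAMP and anti-cAMP-cryptate added; 1hr RT; 665/615 nm read.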

[20] = target: 5-hydroxytryptamine receptor 2A (Homo sapiens) (UniProt P28223); assay: 5-hydroxytryptamine receptor 2A (HTR2A) small molecule antagonists, cell-based qHTS assay (AID 1963586); note: nearly all actives have a fitted effect of over 45% in size
Procedure, shortened: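 Antagonist-mode intracellular calcium assay: DOI (4 nM) added after 5 min compound pre-incubation at room temperature to dye-loaded HTR2A-CHO cells. Fluorescence followed for 3 min, sampled every second.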

Measured: Potency

Sequence of Muscarinic acetylcholine receptor M1 (Homo sapiens) (P11229 whole entry, looked up): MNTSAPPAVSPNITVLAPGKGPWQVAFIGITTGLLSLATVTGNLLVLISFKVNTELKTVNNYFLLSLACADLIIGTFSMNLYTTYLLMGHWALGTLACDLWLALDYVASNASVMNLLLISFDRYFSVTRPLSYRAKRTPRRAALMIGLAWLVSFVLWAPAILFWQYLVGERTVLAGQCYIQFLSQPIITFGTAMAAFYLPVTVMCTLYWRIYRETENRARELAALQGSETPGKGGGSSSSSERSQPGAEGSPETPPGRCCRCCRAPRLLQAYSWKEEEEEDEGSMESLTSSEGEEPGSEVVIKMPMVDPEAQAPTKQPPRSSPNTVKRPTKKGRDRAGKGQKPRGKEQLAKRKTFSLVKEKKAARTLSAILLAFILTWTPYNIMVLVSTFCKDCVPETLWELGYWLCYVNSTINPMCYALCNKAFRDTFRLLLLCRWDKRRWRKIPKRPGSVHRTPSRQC
Sequence of KiSS-1 receptor (Homo sapiens) (Q969F8 whole entry, looked up): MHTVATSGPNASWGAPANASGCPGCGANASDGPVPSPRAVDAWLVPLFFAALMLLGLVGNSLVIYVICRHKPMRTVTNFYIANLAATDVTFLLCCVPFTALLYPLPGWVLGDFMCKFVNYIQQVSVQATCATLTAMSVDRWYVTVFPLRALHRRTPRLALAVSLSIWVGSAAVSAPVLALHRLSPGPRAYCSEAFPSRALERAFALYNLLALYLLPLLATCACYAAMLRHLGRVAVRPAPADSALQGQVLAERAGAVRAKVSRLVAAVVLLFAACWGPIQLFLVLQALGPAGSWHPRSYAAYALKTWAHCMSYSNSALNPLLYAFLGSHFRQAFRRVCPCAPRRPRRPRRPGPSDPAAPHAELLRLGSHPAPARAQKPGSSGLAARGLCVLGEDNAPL
Sequence of Gonadotropin-releasing hormone receptor (Homo sapiens) (P30968 whole entry, looked up): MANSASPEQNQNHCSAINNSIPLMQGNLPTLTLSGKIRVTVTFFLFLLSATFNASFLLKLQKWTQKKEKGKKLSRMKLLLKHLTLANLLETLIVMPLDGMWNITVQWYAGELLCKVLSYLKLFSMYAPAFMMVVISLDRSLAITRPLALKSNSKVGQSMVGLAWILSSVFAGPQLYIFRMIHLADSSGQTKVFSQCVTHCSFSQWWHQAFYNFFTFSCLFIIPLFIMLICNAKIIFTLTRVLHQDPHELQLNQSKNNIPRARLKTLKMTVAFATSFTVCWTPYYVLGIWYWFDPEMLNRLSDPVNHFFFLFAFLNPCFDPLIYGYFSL
Sequence of D(2) dopamine receptor (Homo sapiens) (P14416 whole entry, looked up): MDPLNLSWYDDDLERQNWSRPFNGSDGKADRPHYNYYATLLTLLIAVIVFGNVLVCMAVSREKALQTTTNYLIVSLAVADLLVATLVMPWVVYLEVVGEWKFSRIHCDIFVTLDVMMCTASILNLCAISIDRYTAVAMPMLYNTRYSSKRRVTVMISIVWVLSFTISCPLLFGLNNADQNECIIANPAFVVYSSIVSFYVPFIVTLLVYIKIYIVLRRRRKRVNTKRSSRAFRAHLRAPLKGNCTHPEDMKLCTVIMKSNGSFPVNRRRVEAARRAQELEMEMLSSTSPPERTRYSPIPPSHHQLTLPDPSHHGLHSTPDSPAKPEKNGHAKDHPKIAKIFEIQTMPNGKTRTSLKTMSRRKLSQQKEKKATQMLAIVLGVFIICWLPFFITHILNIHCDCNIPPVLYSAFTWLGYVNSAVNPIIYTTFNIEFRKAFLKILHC
Sequence of Beta-2 adrenergic receptor (Homo sapiens) (P07550 whole entry, looked up): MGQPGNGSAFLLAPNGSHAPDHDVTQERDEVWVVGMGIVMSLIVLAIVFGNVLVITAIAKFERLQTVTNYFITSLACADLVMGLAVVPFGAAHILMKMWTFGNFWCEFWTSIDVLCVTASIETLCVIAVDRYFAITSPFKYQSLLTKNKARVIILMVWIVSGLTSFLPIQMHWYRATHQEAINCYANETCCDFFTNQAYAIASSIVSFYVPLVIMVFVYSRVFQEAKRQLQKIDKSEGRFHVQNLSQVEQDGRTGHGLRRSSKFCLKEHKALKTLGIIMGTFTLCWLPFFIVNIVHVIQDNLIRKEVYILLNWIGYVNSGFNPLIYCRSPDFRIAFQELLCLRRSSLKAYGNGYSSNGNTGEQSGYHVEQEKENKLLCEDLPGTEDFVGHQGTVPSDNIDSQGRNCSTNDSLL
Sequence of 5-hydroxytryptamine receptor 2A (Homo sapiens) (P28223 whole entry, looked up): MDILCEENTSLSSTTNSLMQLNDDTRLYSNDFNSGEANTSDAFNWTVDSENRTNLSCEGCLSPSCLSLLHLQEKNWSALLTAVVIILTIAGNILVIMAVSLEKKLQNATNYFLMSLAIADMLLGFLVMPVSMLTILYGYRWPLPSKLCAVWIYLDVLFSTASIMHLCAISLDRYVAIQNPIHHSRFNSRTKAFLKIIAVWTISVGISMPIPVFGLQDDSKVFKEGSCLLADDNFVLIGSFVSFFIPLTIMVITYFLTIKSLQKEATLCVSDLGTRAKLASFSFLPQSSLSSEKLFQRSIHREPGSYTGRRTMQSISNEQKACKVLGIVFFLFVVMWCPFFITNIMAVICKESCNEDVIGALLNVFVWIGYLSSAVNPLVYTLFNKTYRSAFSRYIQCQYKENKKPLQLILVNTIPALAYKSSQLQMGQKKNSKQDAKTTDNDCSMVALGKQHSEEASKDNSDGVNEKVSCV

CCCCCCC(C)(C)C(=O)O
not listed: [19] | [20]
inactive: all other assays above

CN1CCCC1
not listed: [20]
inactive: all other assays above

CNc1ccccc1
not listed: [15] | [20]
inactive: all other assays above

C/C(=N\O)[C@@H](C)NCC(C)(C)CN[C@H](C)/C(C)=N/O
not listed: [12] | [13] | [14] | [15]
inactive: all other assays above

CCCCCCOC(=O)CC
not listed: [20]
inactive: all other assays above

CCCCOC(=O)CCS
not listed: [11] | [18]
inactive: all other assays above

C[C@@H]1O[C@@H](OC[C@H]2O[C@@H](Oc3c(-c4ccc(O)c(O)c4)oc4cc(O)cc(O)c4c3=O)[C@H](O)[C@@H](O)[C@@H]2O)[C@H](O)[C@H](O)[C@H]1O
not listed: [18] | [19] | [20]
inactive: all other assays above
